From PubChem BioAssay
Hits are enriched below; roughly 19% of the tested compounds scored in any of these assays.
HT1080-NT tox: qHTS for induction of synthetic lethality in tumor cells producing 2HG: qHTS for the HT-1080-NT fibrosarcoma cell line; AID 686970, 2013; HT-1080-NT fibrosarcoma viability, CellTiter-Glo ATP luminescence, 48 h; 1.6% of 360,000 active; Potency, µM (highest dose often 46.1 µM), without a hit: at the highest dose activity, negative = less viability, most hits filed as cytotoxic;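 also: NT is the 2HG producing partner of a matched IDH1 knockdown line; potency is read from the fitted curve at half-maximal effect; 0% = DMSO-treated cells and -100% = media-only wells without cells; nearly all actives have a fitted effect of over 55% in size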
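750 cells/well, RPMI + 5% FBS; 2 h settle, compound pin-transfer, 48 h at 37 degrees C. CellTiter-Glo 10 min RT, luminescence. Normalized to DMSO and media-only wells.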
HT1080 IDH1KD tx: qHTS for induction of synthetic lethality in tumor cells producing 2HG: qHTS for the HT-1080-IDH1KD cell line | HT-1080 IDH1 knockdown viability, ATP luminescence, 48 h | Potency, µM (highest dose often 46.1 µM), for the others: at the highest dose activity, negative = toxicity, hits mostly cytotoxic | 2% of 360,000 active;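 also: potency is read from the fitted curve at half-maximal effect; 0% = DMSO wells and -100% = cell-free medium wells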
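Knockdown cells (IDH1KD HT-1080) received compounds 2 h after plating at 750 cells/well and were kept 48 h at 37 °C in 5% FBS RPMI. A CellTiter-Glo luminescence read gave % activity for curve fitting.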
uPA surface inh: qHTS for Inhibitors of Cell Surface uPA Generation. cell surface uPA generation assay, qHTS. Potency, µM (top dose mostly 38.3 µM), for inactives: at the highest dose activity change, negative = inhibition, usual class: inhibitors. 0.31% of 330,000 active; active = well fitted inhibition curve with a large enough effect; inconclusive = small, poorly fitted or top-dose-only effect; inactive = no such curve, though single readings can be large or run the other way; tested in mouse RAW 264.7 cells; also: potency is read from the fitted curve at half-maximal effect; nearly all actives have a fitted effect of over 55% in size
DT40 TDP1 CPT: qHTS for Inhibitors of human tyrosyl-DNA phosphodiesterase 1 (TDP1): qHTS in cells in presence of CPT; 12% of 420,000 active; chicken DT40 Tdp1-/-;hTDP1 cells + 20 nM CPT, ATP luminescence, 48 h; AID 686979, 2013; Potency, µM (top dose mostly 46.2 µM), for inactives: at the top dose activity change, negative = growth inhibition, most hits filed as inhibitors; also: potency is read from the fitted curve at half-maximal effect; nearly all actives have a fitted effect of over 55% in size
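Cell growth measured by CellTiter-Glo luminescence after a minimum 48 h, 37 C compound exposure with 20 nM CPT in Tdp1-knockout DT40 cells stably expressing hTDP1, seeded 400/well; qHTS titration format.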
IL1B secr inh: qHTS for Inhibitors of Inflammasome Signaling: IL-1-beta AlphaLISA Primary Screen; THP-1 LPS/ATP IL-1B secretion, AlphaLISA, 16 h; hits give low values; activity change, % at 57.5 µM; 4.7% of 360,000 active; in the data active = activity change below about -50%; inconclusive = mostly about -30% to -49%
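THP-1 cells pretreated 1 hr with compounds (up to 57.5 uM final), then stimulated with LPS (250 ng/mL final) plus ATP (1.25 mM final); secreted IL-1B measured by AlphaLISA after 16 hr, decreased signal indicating inhibition.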
TDP1 cell noCPT: qHTS for Inhibitors of human tyrosyl-DNA phosphodiesterase 1 (TDP1): qHTS in cells in absence of CPT. DT40 Tdp1-/- hTDP1 cells, no CPT, ATP luminescence, 48 h. Potency, µM (series often up to 46.2 µM), without a hit: at the highest dose activity change, negative = growth inhibition, hits mostly inhibitors. 15% of 420,000 active. AID 686978, 2013; also: potency is read from the fitted curve at half-maximal effect; nearly all actives have a fitted effect of over 55% in size
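Readout: luminescence from CellTiter-Glo after 30 min in the dark at RT. Cells: DT40 Tdp1-/- with stable hTDP1, 400/well. Exposure: compounds alone, ≥48 hr, 37 °C.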
An asterisk follows results filed as active; ? = inconclusive; / = not tested or not shown; ! = not active in a repeat; [ ] = remark or other dose. Unless noted, calls follow the shape of the dose curve; as a rule, active = well fitted curve in the direction sought with a large enough effect; inconclusive = small, poorly fitted or top-dose-only effect, or another doubt; inactive = no such curve, though single readings can be large; an effect the other way counts as inactive or inconclusive. Unless noted, % is scaled to controls: 0 for no effect and ±100 for the full control effect.

SMILES	HT1080-NT tox	HT1080 IDH1KD tx	uPA surface inh	DT40 TDP1 CPT	IL1B secr inh	TDP1 cell noCPT
CCOc1ccc(Cl)cc1CNCCc1ccc(F)cc1	?	-25%	-3%	21µM*	-57*	16µM*
COc1ccc(-c2cc([C@H]3[C@H]4C=CC[C@@H](C)[C@@H]4C(=O)N3Cc3ccccc3)ccc2F)cc1OC	-26%	-20%	?	23µM*	-7	13µM*
COc1ccc(CN2Cc3cc(N4CCCCC4)ccc3-n3nncc3C2)cc1	2%	3%	/	?	/	?
Fc1ccc2c(c1)nnn2C1CCN(Cc2ccccc2)CC1	-3%	0%	-1%	-20%	-16	-14%
CCCCCn1c(NC(=O)c2ccco2)c(C(=O)OCC)c2nc3ccccc3nc21	9.2µM*	12µM*	-17%	21µM*	-101*	16µM*
Fc1ccc(-c2nc3c(-c4ccc(F)cc4)cnn3cc2CCN2CCOCC2)cc1	-22%	-28%	-1%	-18%	-23	?
CC(C)c1ccc(NC(=O)c2ccc3c(c2)C(=O)N(Cc2cccnc2)C3=O)cc1	?	?	?	-8%	31	-15%
COc1cccc(C(=O)C2CN(C)CC2c2ccc(Cl)cc2)c1 (stereo not given)	-2%	-22%	/	?	-59*	?
CC(Cc1ccccc1)NC(=O)Cc1ccc([N+](=O)[O-])cc1 (stereo not given)	0%	-3%	13%	-17%	21	-2%
COc1ccc(-n2c(=O)[nH]c3ccccc3c2=O)c(OC)c1	-5%	-5%	1%	-21%	15	-19%
COc1cc(C(=O)NC2CCN(C)CC2)ccc1Nc1ncc2c(n1)N(C1CCCC1)CCC(=O)N2C(C)C	?	?	?	?	-9	16µM*
CC(C)CNC(=O)c1c(N)n(Cc2ccc3c(c2)OCO3)c2nc3ccccc3nc12	21µM*	16µM*	6%	?	?	?
Oc1ccc2c3c1O[C@H]1c4[nH]c5c(c4C[C@@]4(O)[C@@H](C2)N(CC2CC2)CC[C@]314)C[C@@]1(O)[C@H]2Cc3ccc(O)c4c3[C@@]1(CCN2CC1CC1)[C@H]5O4	/	/	/	14%	/	5%
CCOC(=O)c1ccccc1OC(=O)NNc1ccccc1	5.8µM*	12µM*	1%	8%	0	-15%
CN1CCN2c3ccc(N)cc3CC3(C(=O)NC(=O)NC3=O)C2C1 (stereo not given)	14%	12%	-2%	-3%	3	0%
O=C1NCCCCC1(Cl)Cl	-1%	1%	2%	-4%	19	5%
CC(C)(O)[C@@H]1C2OC(=O)[C@@H]1[C@]1(O)C[C@H]3O[C@]34C(=O)O[C@H]2[C@]14C	/	/	/	?	/	-7%
c1ccc(N2CCC3(CCNCC3)CC2)cc1	/	/	/	-102%	/	18µM*
Nc1c(C(=O)NCC2CCCO2)c2nc3ccccc3nc2n1Cc1ccco1 (stereo not given)	?	?	2%	?	-71*	?
Oc1ccc(C2NCc3ccccc3-n3cccc32)cc1Cl (stereo not given)	-21%	-20%	-7%	?	-13	?
O=C(c1ccco1)N1CCN(c2nc(C3CC3)nc3sc4c(c23)CCCC4)CC1	?	?	-26%	26µM*	0	?
O=C(O)[C@@H](O)[C@H](O)[C@H](O)[C@@H](O)C(=O)O (tested in a mixture with another compound)	/	/	/	?	/	8%
N#Cc1ccc(NC(=O)CN2C(=O)NC3(CCCCCCC3)C2=O)cc1Cl	-4%[9.24 µM]	?	-7%	12µM*	6	7.3µM*
COc1ccc(OC(=O)N2C/C(=C/c3ccccc3)C(=O)/C(=C\c3ccccc3)C2)cc1	10µM*	8.2µM*	-12%	1.2µM*	-87*	1.5µM*
COc1ccc2c(c1)OC[C@H]1[C@H]2N2C(=O)c3cc(C)ccc3NC(=O)[C@@]2(C)[C@H]1c1ccccc1	?	-17%	?	16µM*	?	?
SMILES	HT1080-NT tox	HT1080 IDH1KD tx	uPA surface inh	DT40 TDP1 CPT	IL1B secr inh	TDP1 cell noCPT
Cc1cc(C)nc(N2Cc3ccccc3C2=N)n1	-1%	-23%	-28%	?	-17	23µM*
Oc1ccc(CC2(N3CCCC3)CCCCC2)cc1	-2%	-7%	-15%	-2%	-10	-4%
Cc1cccc(-n2ncc3c(NCc4ccccc4)ncnc32)c1	?	18µM*	?	4.6µM*	23	6.5µM*
CC1(C)Cc2c(sc3nc(-c4cccs4)n(N)c(=O)c23)CO1	?	?	?	16µM*	-12	23µM*
CCCCn1nnnc1C(c1ccccc1)N1CCC2(CC1)C(=O)NCN2c1ccccc1 (stereo not given)	?	-29%	/	?	-11	?
COc1ccc(-c2c3c(=O)n(C)c(=O)n(C)c3c3n2-c2ccccc2NC3c2ccccc2OC)cc1 (stereo not given)	/	/	/	10µM*	/	15µM*
COC(=O)C1=C(c2cccc(OCc3ccccc3)c2)C[C@@H]2CC[C@H]1N2C(=O)NCCOc1ccccc1Cl	-7%	-10%	?	?	-25	23µM*
CCS(=O)(=O)N1CCCC(C(=O)N2CCC3(CC2)OCCO3)C1 (stereo not given)	25%	12%	-5%	1%	13	-2%
O=C1NC(=O)C(CCc2ccncc2)(Cc2ccc(OCc3ccccc3)cc2)C(=O)N1	6%	4%	0%	9%	-4	-6%
[Cl][Pt+2][Cl].[NH-]C1CCCCC1[NH-] (stereo not given)	4%	-4%	/	2.3µM*	-10	5.8µM*
